Outcome and AC50 data for six compounds are collected here from PubChem BioAssay (EPA / NIEHS).

By AC50 is commonly meant the midpoint of the concentration-response curve, whichever way the signal moves.

Read-out in experiment [1]: Monokine induced gamma interferon (MIG), CXCL9 (gene 4283)
Nature of the experiment: BSK_KF3CT_MIG: BioMAP Diversity Plus: KF3CT Assay for Monokine induced gamma interferon (MIG) Biomarker Activity (AID 2284248). The settings on record: primary human keratinocytes with fibroblasts. An outline of the steps: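 ELISA read-out of MIG after 24 h chemical exposure of human skin primary co-culture (keratinocytes, foreskin fibroblasts). Gain of signal relative to DMSO negative control was analysed.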

Read-out in experiment [2]: Vascular cell adhesion molecule 1 (VCAM1), VCAM1 (gene 7412)
In words: BSK_BF4T_VCAM1: BioMAP Diversity Plus: BF4T Assay for Vascular cell adhesion molecule 1 (VCAM1) Biomarker Activity (AID 2284249). The settings on record: primary human bronchial epithelial cells with fibroblasts. An outline of the steps:
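Human bronchial epithelial cell and dermal fibroblast co-culture exposed 24 h. VCAM-1 measured by ELISA; parallel SRB total-protein staining for cytotoxicity. Fitted in positive direction relative to DMSO.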

Read-out in experiment [3]: Interleukin-8 (IL8), CXCL8 (gene 3576)
In words: BSK_KF3CT_IL8: BioMAP Diversity Plus: KF3CT Assay for Interleukin-8 (IL8) Biomarker Activity (AID 2284254). The settings on record: primary human keratinocytes with fibroblasts. An outline of the steps:
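IL-8 read-out: ELISA, 24 h post-dose, human skin primary co-culture (keratinocytes + foreskin fibroblasts). DMSO = baseline; positive-direction fit.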

Read-out in experiment [4]: Macrophage Inflammatory Protein-1 Alpha (MIP1a), CCL3 (gene 6348)
Nature of the experiment: BSK_IMphg_MIP1a: BioMAP Diversity Plus: IMphg Assay for Macrophage Inflammatory Protein-1 Alpha (MIP1a) Biomarker Activity (AID 2284255). The settings on record: primary human endothelial cells with macrophages. In outline:
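Co-culture of human venular endothelial cells and macrophages exposed to compounds for 24 h; MIP-1a measured by ELISA relative to DMSO. Cytotoxicity assessed in parallel cultures by sulforhodamine B total-protein staining at 560 nm.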

Read-out in experiment [5]: Plasminogen activator inhibitor-1 (PAI1), SERPINE1 (gene 5054)
In words: BSK_MyoF_PAI1: BioMAP Diversity Plus: MyoF Assay for Plasminogen activator inhibitor-1 (PAI1) Biomarker Activity (AID 2284256).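 Note: PAI-1 protein level measured by ELISA in fibroblast cultures; PAI-1 read 24 h after compound addition.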 The settings on record: primary human lung fibroblasts. In outline:
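MyoF lung fibroblasts, human primary; compound 24 h; PAI-1 ELISA; positive-direction fit vs DMSO baseline; parallel SRB total-protein staining for cytotoxicity.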

Read-out in experiment [6]: CD69, CD69 (gene 969)
In words: BSK_IMphg_CD69: BioMAP Diversity Plus: IMphg Assay for CD69 Biomarker Activity (AID 2284257). The settings on record: primary human endothelial cells with macrophages. An outline of the steps: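 Human venular endothelial cells co-cultured with macrophages; CD69 quantified by ELISA 24 h after compound addition. Activity fitted in the positive direction relative to DMSO baseline; cytotoxicity tracked in parallel cultures via SRB total-protein staining.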

Read-out in experiment [7]: Eotaxin 3, CCL26 (gene 10344)
Nature of the experiment: BSK_BF4T_Eotaxin3: BioMAP Diversity Plus: BF4T Assay for Eotaxin 3 Biomarker Activity (AID 2284258). The settings on record: primary human bronchial epithelial cells with fibroblasts. In outline: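 Co-culture of human bronchial epithelial cells and dermal fibroblasts, exposed to chemicals for 24 h versus DMSO. Eotaxin-3 quantified by ELISA; cytotoxicity checked in parallel cultures by sulforhodamine B total-protein staining.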

Read-out in experiment [8]: Monocyte Chemoattractant Protein-1 (MCP1), CCL2 (gene 6347)
Nature of the experiment: BSK_BF4T_MCP1: BioMAP Diversity Plus: BF4T Assay for Monocyte Chemoattractant Protein-1 (MCP1) Biomarker Activity (AID 2284259). The settings on record: primary human bronchial epithelial cells with fibroblasts. An outline of the steps: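 Co-culture of bronchial epithelial cells and dermal fibroblasts dosed with chemical; MCP-1 measured by ELISA 24 h later. Activity fitted in positive direction versus DMSO; cytotoxicity checked by SRB staining in parallel cultures.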

Read-out in experiment [9]: Interleukin-8 (IL8), CXCL8 (gene 3576)
Nature of the experiment: BSK_MyoF_IL8: BioMAP Diversity Plus: MyoF Assay for Interleukin-8 (IL8) Biomarker Activity (AID 2284261). The settings on record: primary human lung fibroblasts. In outline:
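Lung fibroblasts (human primary) → chemical exposure → 24 h → IL-8 measured by ELISA. Signal increase scored versus DMSO control.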

Read-out in experiment [10]: CD90, THY1 (gene 7070)
In words: BSK_BF4T_CD90: BioMAP Diversity Plus: BF4T Assay for CD90 Biomarker Activity (AID 2284262). The settings on record: primary human bronchial epithelial cells with fibroblasts. An outline of the steps:
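Co-culture of human bronchial epithelial cells and dermal fibroblasts, 24 h compound exposure. Cell-surface CD90 measured by ELISA relative to DMSO; parallel SRB total-protein staining for cytotoxicity.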

Read-out in experiment [11]: Interleukin-8 (IL8), CXCL8 (gene 3576)
Nature of the experiment: BSK_BF4T_IL8: BioMAP Diversity Plus: BF4T Assay for Interleukin-8 (IL8) Biomarker Activity (AID 2284263). The settings on record: primary human bronchial epithelial cells with fibroblasts. An outline of the steps: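 Human bronchial epithelial cells with dermal fibroblasts co-culture; IL-8 measured by ELISA 24 hours after dosing, fitted vs DMSO. Cytotoxicity tracked in parallel cultures by SRB total-protein staining.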

Read-out in experiment [12]: Interleukin-1 alpha (IL1a), IL1A (gene 3552)
Nature of the experiment: BSK_BF4T_IL1a: BioMAP Diversity Plus: BF4T Assay for Interleukin-1 alpha (IL1a) Biomarker Activity (AID 2284264). The settings on record: primary human bronchial epithelial cells with fibroblasts. In outline:
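Human bronchial epithelial cells co-cultured with dermal fibroblasts, dosed and read at 24 h. Secreted/surface IL-1α quantified by ELISA; gain-of-signal fitted relative to DMSO baseline. Parallel SRB total-protein staining tracked cytotoxicity.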

Read-out in experiment [13]: Decorin, DCN (gene 1634)
In words: BSK_MyoF_Decorin: BioMAP Diversity Plus: MyoF Assay for Decorin Biomarker Activity (AID 2284265). The settings on record: primary human lung fibroblasts. An outline of the steps:
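ELISA readout of decorin, 24 h post-dosing; primary human lung fibroblast (MyoF) culture; gain-of-signal fit vs DMSO baseline.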

Experiment [14] is described as follows: BSK_MyoF_SRB: Viability Assessment in the BioMAP Diversity Plus: MyoF Assay (AID 2284267).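 Note: total protein by SRB absorbance in parallel cultures as cytotoxicity measure.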 The settings on record: primary human lung fibroblasts. An outline of the steps: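 Cytotoxicity in primary human lung fibroblasts is gauged by SRB total-protein staining 24 h after dosing, with DMSO as the negative control.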
Read-out in experiment [15]: Plasminogen activator inhibitor-1 (PAI1), SERPINE1 (gene 5054)
In words: BSK_KF3CT_PAI1: BioMAP Diversity Plus: KF3CT Assay for Plasminogen activator inhibitor-1 (PAI1) Biomarker Activity (AID 2284252). The settings on record: primary human keratinocytes with fibroblasts. In outline: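 Signal is PAI-1 detected by ELISA in a human skin-derived keratinocyte/fibroblast co-culture, 24 h after dosing; DMSO served as negative control and baseline.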

Read-out in experiment [16]: Interferon-inducible T-cell alpha chemoattractant (ITAC), CXCL11 (gene 6373)
In words: BSK_hDFCGF_ITAC: BioMAP Diversity Plus: hDFCGF Assay for Interferon-inducible T-cell alpha chemoattractant (ITAC) Biomarker Activity (AID 2284251). The settings on record: primary human foreskin fibroblasts. In outline: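 ELISA readout of I-TAC after 24 h chemical exposure; human dermal foreskin fibroblast primary cells. Positive-direction fitting vs DMSO baseline. Parallel SRB total-protein staining (0.1% SRB after 10% TCA fixation, 560 nm) flags cytotoxicity.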

Read-out in experiment [17]: Collagen I, COL1A1 (gene 1277)
Nature of the experiment: BSK_hDFCGF_CollagenI: BioMAP Diversity Plus: hDFCGF Assay for Collagen I Biomarker Activity (AID 2284250). The settings on record: primary human foreskin fibroblasts. An outline of the steps: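 Cells were primary human foreskin fibroblasts treated for 24 h. Collagen I levels were then determined by ELISA and compared against DMSO controls.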

Read-out in experiment [18]: Monocyte Chemoattractant Protein-1 (MCP1), CCL2 (gene 6347)
In words: BSK_IMphg_MCP1: BioMAP Diversity Plus: IMphg Assay for Monocyte Chemoattractant Protein-1 (MCP1) Biomarker Activity (AID 2284253). The settings on record: primary human endothelial cells with macrophages. In outline: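 Human venular endothelial cells co-cultured with macrophages; MCP-1 measured by ELISA 24 hours post-dose and fitted against DMSO. Cytotoxicity monitored by SRB total-protein staining in parallel cultures.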

Read-out in experiment [19]: KRT18 (gene 3875)
Nature of the experiment: BSK_BF4T_Keratin818: BioMAP Diversity Plus: BF4T Assay for Keratin 818 Biomarker Activity (AID 2284266). The settings on record: primary human bronchial epithelial cells with fibroblasts. An outline of the steps:
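Co-culture of human bronchial epithelial cells and dermal fibroblasts, chemical exposure 24 h. Keratin 8/18 measured by ELISA; positive-direction fit vs DMSO. SRB total protein run in parallel cultures for cytotoxicity.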

“And” between values parts separate entries of the source, which are not always exact repeats. Identical values can stand only once. Some compounds were tested as several samples or in several runs, with calls that do not always agree. The source made the active and inactive calls. Rule for the calls: active = hit-call score of the fitted dose curve at least 0.9, where 1 is the maximum; inactive = score below 0.9.

As for `CNS(=O)(=O)C(F)(F)C(F)(F)C(F)(F)C(F)(F)C(F)(F)C(F)(F)C(F)(F)C(F)(F)F`, the result in [1], in [2], in experiment [4], in [5], in experiment [6] and in experiment [8] was inactive. Further, the outcome in [9], in experiment [10], in experiment [11], in [12], in experiment [13] and in experiment [14] was inactive. In addition, the AC50 is 8.13 µM (active) and 9.41 µM (active) in [3]; 3.88 µM (active) and 220 nM (active) in experiment [7]; 9.75 µM (active) in experiment [9]; 46.3 µM (active) in experiment [11].
For `NC(=O)C(F)(F)C(F)(F)C(F)(F)C(F)F`, the outcome in [1], in experiment [2], in experiment [15], in experiment [4], in experiment [6] and in experiment [7] was inactive. The result in [8], in experiment [9], in [10], in experiment [11], in [12] and in [13] was inactive. Further, in experiment [14], the outcome was inactive.
As to `NCC(F)(F)C(F)(F)C(F)(F)C(F)(F)C(F)(F)C(F)(F)C(F)(F)C(F)(F)F`, the outcome in [1], in experiment [2], in experiment [16], in experiment [3], in experiment [4] and in experiment [6] was inactive. For the same compound, the outcome in experiment [7], in [8], in experiment [9], in experiment [10], in [11] and in experiment [12] was inactive. Also, the result in experiment [13] and in [14] was inactive.
On to `OCCCCC(F)(F)C(F)(F)C(F)(F)C(F)(F)F`, for which the result in [1], in [2], in experiment [17], in experiment [18], in experiment [4] and in experiment [5] was inactive. For the same compound, the outcome in experiment [6], in [7], in experiment [8], in experiment [9], in experiment [10] and in [11] was inactive. Moreover, the result in [12], in experiment [13], in experiment [19] and in [14] was inactive.
On to `CCOC(=O)CC(=O)C(F)(F)C(F)(F)F`, for which the outcome in experiment [1], in experiment [2], in experiment [3], in experiment [4], in [6] and in experiment [7] was inactive. The outcome in [8], in experiment [9], in experiment [10], in [11], in experiment [12] and in experiment [13] was inactive. Besides, the result in experiment [14] was inactive.
Regarding `O=S(=O)(Cl)C(F)(F)C(F)(F)C(F)(F)C(F)(F)C(F)(F)C(F)(F)C(F)(F)C(F)(F)F`, the result in [1], in [2], in experiment [16], in [4], in experiment [5] and in experiment [6] was inactive. For the same compound, the result in experiment [9], in experiment [10], in experiment [11], in experiment [12], in experiment [13] and in experiment [14] was inactive. Besides, the concentration at half-maximal activity (AC50) in experiment [2] is 30 µM (active); in [6] it was 15.1 µM (active); in [7], 28.3 µM (active) and 19.5 µM (active); in [8] it was 46.5 µM (active) and 43.3 µM (active); in [12], 46.3 µM (active); in experiment [13], 22.3 µM (active).
